Compound activity from PubChem.
NS1 function inh: blocks influenza NS1 protein function | Potency, µM (highest dose often 46.1 µM), for the others: at the highest dose activity, positive = more growth | 270,000 compounds, 0.4% hits; calls by dose curve; further: potency means the concentration at half of the fitted maximal effect; actives are rising curves; nearly all actives have a fitted effect of over 50% in size
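Recovery from NS1-induced slow growth read by OD600 in budding yeast switched to galactose assay medium (pH 6.0, -URA) at 1:100 dilution. Compound 23 nl per well; the matching strain lacking NS1 serves as control.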
AmpC detergent: AmpC beta-lactamase inhibition with detergent present | Potency, µM (titrated, usually from 114 µM), without a hit: at the top dose activity change, negative = inhibition, hits mostly inhibitors | 370,000 compounds, 0.041% hits | AmpC hydrolysis of nitrocefin, absorbance 480 nm, 0.01% Triton;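 further: potency means the concentration at half of the fitted maximal effect; 0% = no-compound wells and -100% = no-enzyme wells; nearly all actives have a fitted effect of over 25% in size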
Target sequence (P00811 whole entry, looked up): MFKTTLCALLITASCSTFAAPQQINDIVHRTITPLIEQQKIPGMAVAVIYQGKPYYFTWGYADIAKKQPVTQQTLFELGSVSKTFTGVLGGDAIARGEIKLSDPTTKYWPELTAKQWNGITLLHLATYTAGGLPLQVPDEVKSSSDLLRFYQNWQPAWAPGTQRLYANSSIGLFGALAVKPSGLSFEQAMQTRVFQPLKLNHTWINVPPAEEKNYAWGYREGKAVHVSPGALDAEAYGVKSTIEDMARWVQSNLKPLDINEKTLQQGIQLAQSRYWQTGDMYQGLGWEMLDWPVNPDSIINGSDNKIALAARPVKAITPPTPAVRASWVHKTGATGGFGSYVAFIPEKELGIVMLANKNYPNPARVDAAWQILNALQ
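AmpC (5.3 nM in the dispensed reagent) in 20 mM phosphate pH 7.0 with 0.01% (detergent screen) or 0.0001% Triton X-100 was preincubated with compounds for 15 min at room temperature. Nitrocefin was then added from an 800 uM solution, and hydrolysis was followed at 480 nm.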
AmpC no deterg: inhibitors of E. coli AmpC beta-lactamase without detergent | P00811 | AmpC nitrocefin hydrolysis, absorbance 480 nm, 0.0001% Triton | Potency, µM (top dose mostly 57.1 µM), for inactives: top-dose activity change, negative = inhibition, usual class: inhibitors | 330,000 compounds, 0.52% hits;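 further: potency means the concentration at half of the fitted maximal effect; plate controls were no compound for no effect and no enzyme for full effect; nearly all actives have a fitted effect of over 20% in size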
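20 mM phosphate pH 7.0 + 0.01% (detergent screen) or 0.0001% Triton X-100; 5.3 nM AmpC reagent; cpd preinc 15 min RT; nitrocefin (800 uM stock) to start; A480 q20 s × 4 min; Activity was normalised to no-enzyme and no-compound control wells.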
Cycloheximide cs: counter-screen hit for Shiga toxin inhibitors, cycloheximide. 300,000 compounds, 12% hits. AID 2314. cell reporter, cycloheximide protein synthesis inhibition counterscreen. max response, %; in the data active means max response mostly above about 13%, no sharp cut-off; inactive means mostly below about 14%; further: read at 38.3 µM for the half of the compounds with a filed dose; 0% is about no effect
Shiga inhibitor: Shiga toxin inhibition | Vero cells, Shiga toxin protein synthesis inhibition reporter | inhibition, % at 38.7 µM | 290,000 compounds, 9.2% hits | AID 2315; in the data active means inhibition mostly above about 28%, no sharp cut-off; inactive means mostly below about 43%; further: 0% is about no effect
* hit, by the source's call. The full list was thinned out, with hits kept by preference. Unless noted, the call rests on the fitted dose curve; in most records, active means well fitted curve in the direction sought with a large enough effect; inconclusive means small, poorly fitted or top-dose-only effect, or another doubt; inactive means no such curve, though single readings can be large; an effect the other way counts as inactive or inconclusive.

O=C(COc1ccc(Cl)cc1)Nc1ccc2[nH]ncc2c1 was read as NS1 function inh -7%, AmpC detergent -13%, AmpC no deterg -23%, Cycloheximide cs -2 and Shiga inhibitor -3.
`Cc1ccc2c(c1)cc1c(=O)n(CC(=O)NCc3ccco3)nc(C)n12` gave AmpC detergent 2%.
For O=C(Nc1nnc(-c2ccco2)s1)C1CCN(S(=O)(=O)c2ccc(Cl)cc2)CC1 the results were NS1 function inh -8%, AmpC detergent -13%, AmpC no deterg -25%, Cycloheximide cs -3 and Shiga inhibitor -11.
For COc1ccc(-c2cc(C(=O)NCc3ccc(F)cc3)no2)cc1 the results were AmpC detergent 13%.
`Cc1ccc(CNCCc2ccccc2F)cc1` gave NS1 function inh -13%, AmpC detergent inconclusive, AmpC no deterg -12%, Cycloheximide cs 14* and Shiga inhibitor 40.
`O=C(CCC(=O)c1cccs1)OCc1nc2ccccc2s1` gave NS1 function inh -25%, AmpC detergent -9%, AmpC no deterg -25%, Cycloheximide cs 3 and Shiga inhibitor 3.
For CCCOc1ccc(NC2=CC(=O)CC(C)(C)C2)cc1 the results were NS1 function inh -8%, AmpC detergent 3%, AmpC no deterg -6%, Cycloheximide cs 17* and Shiga inhibitor 48.
Screening O=C(OCc1ccccc1)c1ccc(-c2nnn(Cc3ccccc3F)n2)cc1 returned AmpC detergent -4%.
Screening Cc1nc(-c2ccc(C(=O)Nc3ccc(F)cc3)cc2)cs1 returned NS1 function inh 3%, AmpC detergent 0%, AmpC no deterg -26%, Cycloheximide cs 35* and Shiga inhibitor 75*.
COc1cccc(NC(=O)C2CCN(C(=O)[C@@H]3Cc4ccccc4CN3C(=O)OC(C)(C)C)CC2)c1 was read as NS1 function inh 9%, AmpC detergent 0%, AmpC no deterg 123%, Cycloheximide cs 15 and Shiga inhibitor 12.
CN1CCc2c(sc3nc(NN)n(-c4ccc(Cl)cc4)c(=O)c23)C1 was read as NS1 function inh 6%, AmpC detergent -10%, AmpC no deterg 1%, Cycloheximide cs 7 and Shiga inhibitor 29*.
For CCOC(=O)N1CCN(C(=O)c2cc(COc3ccc4ncccc4c3)on2)CC1 the results were NS1 function inh -7%, AmpC detergent -7%, AmpC no deterg 64%, Cycloheximide cs -2 and Shiga inhibitor -8.
Screening Cc1ccc(NC(=O)c2ccc3snnc3c2)cc1C returned NS1 function inh -5%, AmpC detergent -12%, AmpC no deterg -35%, Cycloheximide cs 37* and Shiga inhibitor 74*.
`CCCCn1nnc(NC(=O)c2ccc([N+](=O)[O-])cc2Cl)n1` gave NS1 function inh 9%, AmpC detergent 4%, AmpC no deterg -18%, Cycloheximide cs 14 and Shiga inhibitor 26.
For O=C(CSc1nc2ccccc2s1)CSc1nc2ccccc2s1 the results were NS1 function inh 16%, AmpC detergent -10%, AmpC no deterg -47%, Cycloheximide cs -1 and Shiga inhibitor -19.
For O=C1CC(N2CCN(Cc3ccccc3)CC2)C(=O)N1c1ccccc1 (stereo not given) the results were NS1 function inh 2%, AmpC detergent inconclusive, AmpC no deterg -26%, Cycloheximide cs -2 and Shiga inhibitor -7.
Screening Oc1c(C(c2ccccc2F)N2CCC3(CC2)OCCO3)sc2nc(-c3ccco3)nn12 (stereo not given) returned AmpC detergent 2%.
`O/N=C/c1ccc(OCc2ccccc2)c(Br)c1` gave NS1 function inh -64%, AmpC detergent inconclusive, AmpC no deterg -15%, Cycloheximide cs 40* and Shiga inhibitor 66*.
Screening Fc1ccc(-c2noc3ncnc(NCc4cccc(Cl)c4)c23)cc1 returned AmpC detergent 1%.
Screening Clc1cc(CSc2ccccc2)nc(-c2ccccc2)n1 returned NS1 function inh -7%, AmpC detergent 4%, AmpC no deterg -28%, Cycloheximide cs 22* and Shiga inhibitor 33.
Screening S=c1[nH]nc(-c2ccc(Cl)cc2Cl)n1-c1ccc(Cl)cc1 returned NS1 function inh -12%, AmpC detergent 4%, AmpC no deterg -36%, Cycloheximide cs -1 and Shiga inhibitor -9.
Screening Cc1cccc(N=Nc2ccc(N(C)C)cc2)c1 returned NS1 function inh -8%, AmpC detergent 0%, AmpC no deterg -28%, Cycloheximide cs 43* and Shiga inhibitor 126*.
CCSc1nnc(Nc2ccc(C)cc2)s1 was read as NS1 function inh -12%, AmpC detergent inconclusive, AmpC no deterg -20%, Cycloheximide cs 38* and Shiga inhibitor 124*.
Screening CNc1nc2c(C)cccn2c(=O)c1C=NCc1ccccc1 returned NS1 function inh -2%, AmpC detergent -4%, AmpC no deterg -8%, Cycloheximide cs -2 and Shiga inhibitor -14.
For O=C(CCOc1ccccc1)Nc1ccnn1C1CCN(C(=O)CCC(F)(F)F)CC1 the results were NS1 function inh -4%, AmpC detergent 1%, AmpC no deterg 16%, Cycloheximide cs 23* and Shiga inhibitor 25.
For O=C1CCC(=O)N1CCSC(=S)N1CCOCC1 the results were NS1 function inh -8%, AmpC detergent -1%, AmpC no deterg -17%, Cycloheximide cs 8 and Shiga inhibitor 41*.
Screening O=C(N/N=C/c1ccc([N+](=O)[O-])cc1)c1ccc2nc[nH]c2c1 returned NS1 function inh 9%, AmpC detergent -4%, AmpC no deterg -25%, Cycloheximide cs 2 and Shiga inhibitor 20.
`c1ccc(CNc2ccc(CNc3ncn[nH]3)cc2)cc1` gave NS1 function inh 5%, AmpC detergent inconclusive, AmpC no deterg -14%, Cycloheximide cs 18* and Shiga inhibitor 24.
`CC1CCc2nc3sc4c(c3c(N)c2C1)CCCC4` (stereo not given) gave NS1 function inh -33%, AmpC detergent 5%, AmpC no deterg -38%, Cycloheximide cs 33* and Shiga inhibitor 56*.
For Cc1cc(C)c(CN2CCN(C(=O)Cn3cnc(C(=O)Nc4ccc(C)c(C)c4)n3)CC2)c(C)c1 the results were AmpC no deterg 26%.
CCOc1c2ccoc2nc2c(OC)c(OC)ccc12 was read as NS1 function inh -31%, AmpC detergent 1%, AmpC no deterg -1%, Cycloheximide cs 18* and Shiga inhibitor 18.
Screening COc1cc(CNCc2ccco2)ccc1OCc1ccccc1 returned NS1 function inh -1%, AmpC detergent -17%, AmpC no deterg -11%, Cycloheximide cs 33* and Shiga inhibitor 61*.
`CCc1ccc(NC(=O)C2(C)Cc3ccccc3C(=O)O2)cc1` (stereo not given) gave NS1 function inh -5%, AmpC detergent 7%, AmpC no deterg 0%, Cycloheximide cs 26* and Shiga inhibitor 41*.
Screening Cc1nnsc1C(=O)NC(C)C12CC3CC(CC(C3)C1)C2 (stereo not given) returned NS1 function inh -35%, AmpC detergent -10%, AmpC no deterg 0%, Cycloheximide cs -2 and Shiga inhibitor -23.
